From PubChem BioAssay (NCI)
About 83,000 compounds went through this panel and 20% of them were active in at least one assay; those are over-represented in the sample as a whole.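 The test compound was applied at a single concentration to cells in 96-well plates for 48 hours, and percent growth was recorded.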 Values without a mark were called inactive. Active and inactive are the calls of the source. How the source made its calls: active means growth percent below 10; inactive means the rest.

Key:
Test in all cases: NCI-60 one-dose screen, 48 h (100 = growth as untreated, 0 = no growth, -100 = all killed)
Conditions in all cases: 10 µM unless noted
[1] = tested on: DU-145 prostate
[2] = tested on: K-562 leukemia
[3] = tested on: MALME-3M melanoma
[4] = tested on: MDA-MB-231 breast
[5] = tested on: RXF 393 renal
[6] = tested on: SF-268 CNS
[7] = tested on: SF-295 CNS
[8] = tested on: SF-539 CNS
[9] = tested on: UACC-257 melanoma
[10] = tested on: M14 melanoma

| Structure (SMILES) | growth [1] | growth [2] | growth [3] | growth [4] | growth [5] | growth [6] | growth [7] | growth [8] | growth [9] | growth [10] |
| --- | --- | --- | --- | --- | --- | --- | --- | --- | --- | --- |
| CN(C)CCCOc1c(Br)cc(/C=C/C(=O)N(C)CCc2cc(Br)c(OCCCN(C)C)c(Br)c2)cc1Br | 40.5% | -48.7% (active) | -62.4% (active) | 23.7% | 59.6% | 52.5% | 60.9% | -75.5% (active) | 71.7% | -68.1% (active) |
| COc1ccc(Cl)cc1NC(=O)c1cc2c([nH]1)-c1nc(N)sc1CCC2 | 101% | 74.7% | 101% | 105% | 114% | 98.2% | 106% | 99.4% | 91% | 97.6% |
| COc1cc(NS(C)(=O)=O)ccc1Cc1c2ccccc2nc2ccccc12 | 11% | 18.2% | 14.8% | 53.2% | -13.4% (active) | 22.4% | 3.77% (active) | -28.5% (active) | 25% | 10% |
| Fc1ccc(/C=N/n2c(-c3cc(Cl)cc(Cl)c3Cl)nn(CNc3ccc(Cl)nn3)c2=S)cc1 | 121% | 85.8% | 103% | 83.3% | 97% | 105% | 121% | 97.6% | 98.1% | 85.6% |
| O=C(NCCNc1nccc(-c2c(-c3cccc(O)c3)nc3sccn23)n1)Nc1cccc(C(F)(F)F)c1 | 89% | 70.6% | 23.6% | 37.7% | 26.3% | 26.2% | 75.5% | 98.5% | 25.3% | -21.7% (active) |
| Nc1nccc2c1ccn2-c1cccc(NC(=O)c2ccc(N3CCOCC3)c(C(F)(F)F)c2)c1 | -0.195% (active) | 9.79% (active) | 39.8% | 6.1% (active) | -75.9% (active) | 21.8% | -30.9% (active) | 3.23% (active) | 59.2% | 16% |
| CCc1c(C)c2cc(-n3c(-c4ccc(OC)cc4)csc3=N)c(O)c(C)c2oc1=O | 17.7% | 5.33% (active) | 15.3% | 13.4% | 27.8% | 16.5% | 20.8% | -0.811% (active) | 60.8% | 9.77% (active) |
| CCOC(=O)c1noc2c1CCc1c-2cn(Cc2ccc(OC)cc2)c1-c1cc(OC)c(OC)c(OC)c1 | 24.5% | 7.62% (active) | 76.9% | -1.46% (active) | 11.7% | 41.5% | 21.2% | -10.4% (active) | 54.3% | 3.01% (active) |
| COc1ccc(Cl)cc1NC(=O)c1cc2c([nH]1)-c1nc(NC(=O)C(C)C)sc1CC2 | 96.2% | 76.4% | 104% | 113% | 109% | 94.9% | 101% | 26% | 92.7% | 101% |
| O=C(CSc1nnc(-c2cc3c([nH]c4ccccc43)c(-c3cccc(O)c3)n2)n1-c1ccccc1)c1ccccc1 | 47.8% | 21.8% | 55.4% | 78% | -11.4% (active) | 63.1% | 16.8% | 33.1% | 93.3% | 30% |
| CCCCOc1nc2ccc(Cl)cc2cc1/C=C/C(=O)/C=C/c1ccc(OC)cc1 | 93.8% | 87% | 100% | 106% | 119% | 95.4% | 113% | 104% | 89.7% | 66.3% |
| Cc1ccc(NC(=O)CN2CCOCC2)cc1Cl | 102% | 94.7% | 102% | 96% | 104% | 103% | 94.3% | 98.7% | 88.1% | 100% |
| c1ccc([Se]CCCN2CCN(CCC[Se]c3ccccc3)CC2)cc1 | 109% | 129% | 123% | 98.8% | 44.6% | 109% | -58.4% (active) | 112% | 104% | 90.3% |
| CN(C)c1ccc(/C=N/n2c(-c3cc(F)c(Cl)cc3Cl)nn(CN3CCOCC3)c2=S)cc1 | 106% | 82.7% | 87.6% | 99.8% | 110% | 119% | 96.1% | 97.1% | 91.9% | 82.6% |
| O=C(Nc1cccc(-n2ccc3c(NC(=O)c4ccccc4)nccc32)c1)c1cccc(C(F)(F)F)c1 | -10.9% (active) | 12.1% | 48.3% | 3.85% (active) | -49.4% (active) | 14.8% | -8.39% (active) | 4.4% (active) | 42.4% | 7.48% (active) |
| CC(=O)Nc1ccc(OC(=O)c2ccccc2O)cc1 | 110% | 88.1% | 105% | 108% | 114% | 106% | 95.3% | 108% | 111% | 109% |
| O=S(=O)(CCN1CCOCC1)Nc1cncc(-c2ccc3ncnc(Nc4ccc(F)c(Cl)c4)c3c2)c1 | 65.3% | 96.5% | 57.7% | 67.9% | 84.6% | 63.5% | 82.1% | 75.1% | 87.6% | 73.3% |
| COc1ccc2c(c1)C(=O)/C(=C/c1ccc(OCC(=O)c3ccc(Cl)cc3)cc1)O2 | 104% | -42.3% (active) | 80% | 68.8% | 74.5% | 108% | 73.7% | 96% | 75.1% | 83.9% |
| CC(C)CCC[C@@H](C)[C@H]1CC[C@H]2[C@@H]3CC=C4N(c5ccccc5)C(=O)CC[C@]4(C)[C@H]3CC[C@]12C | 103% | 103% | 97.8% | 111% | 103% | 99.3% | 99% | 101% | 105% | 96.1% |
| COc1cc(-c2nc(SCC(=O)Nc3ccc(C(C)=O)cc3)[nH]c(=O)c2C#N)cc(OC)c1OC | 14.1% | 0.453% (active) | 69.5% | 19.7% | 24.6% | 26.9% | 3.4% (active) | -22.9% (active) | 53.7% | 5.17% (active) |
| O=S(=O)(CCN1CCOCC1)Nc1cc(-c2ccc3ncnc(Nc4ccc(F)c(Cl)c4)c3c2)cnc1Cl | 15.6% | 42.3% | -23.1% (active) | -1.28% (active) | -19% (active) | 16.8% | 2.93% (active) | -34.5% (active) | -3.1% (active) | 14.5% |
| O=C1COc2ccccc2C(=O)N1CCCCNc1ccccc1 | 96.3% | 68.5% | 102% | 88.8% | 123% | 73.2% | 96.3% | 63.2% | 105% | 99.1% |
| O=C(O)c1cccc2oc(-c3ccccc3O)nc12 | 63.6% | 60.9% | 70.9% | 51.9% | 61% | 45% | 31.7% | 50% | 80.2% | 54.8% |
| COc1ccc2c(c1)nnc1c3cccnc3[nH]c21 | -18.3% (active) | -41.1% (active) | 11.4% | 0.316% (active) | -67.2% (active) | -24.8% (active) | 39.8% | -48.7% (active) | 33.5% | 4.79% (active) |
| CN1CCN(C(=O)/C=C/c2ccc([N+](=O)[O-])o2)CC1 | 92.6% | 86.6% | 22.6% | 87.8% | -14.9% (active) | 87.6% | 134% | 107% | 1.85% (active) | 92.4% |
| CCOC(=O)C1CSC(C)(C(=O)OCC)N1 (stereo not given) | 108% | 103% | 98.4% | 107% | 115% | 106% | 106% | 104% | 111% | 98.7% |
| Cc1ccc2nc(-c3ccc(-n4on4-c4ccc(/C=C/c5ccc(-n6on6-c6ccc(-c7nc8ccc(C)cc8s7)cc6)cc5S(=O)(=O)O)c(S(=O)(=O)O)c4)cc3)sc2c1 | 111% | 99.2% | 101% | 133% | 110% | 99.8% | 110% | 98.7% | 110% | 99.5% |
